# Source: PubChem (National Center for Advancing Translational Sciences (NCATS))
# CHX counter – affects cycloheximide protein synthesis inhibition readout, counter-screen; cell reporter, cycloheximide protein synthesis inhibition counterscreen; max response, %; hit rate 12% among 300,000; in the data active means max response mostly above about 13%, no sharp cut-off; inactive means mostly below about 14%; further: read at 38.3 µM for the half of the compounds with a filed dose; 0% is about no effect
# Shiga inhibitor – inhibitors of Shiga toxin in Vero cells; hit rate 9.2% among 290,000; AID 2315; inhibition, % at 38.7 µM; Vero cells, Shiga toxin protein synthesis inhibition reporter; in the data active means inhibition mostly above about 28%, no sharp cut-off; inactive means mostly below about 43%; further: 0% is about no effect
# HCV inhibitor – blocks hepatitis C virus | Potency, µM (series often up to 41.8 µM), for the others: top-dose activity change, negative = inhibition, usual class: inhibitors | hit rate 3.4% among 340,000 | Huh7.5.1 HCVcc-Cre infection, luciferase reporter, 44 h; further: potency means the concentration at half of the fitted maximal effect; on the % scale 0 is the no-effect control and ±100 the full control effect
#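 HCVcc-Cre virus at an moi near 0.5 was added right after compound to cells cultured 4 h from seeding (1,000 cells/well). Luciferase activity was determined 44 h later, 15 min after substrate addition at RT.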
# AMA1-RON2 inh – inhibitors of Plasmodium falciparum AMA1-RON2 interaction; AID 720542; hit rate 0.2% among 360,000; Potency, µM (highest dose often 58.2 µM), for inactives: top-dose activity change, negative = inhibition, actives largely listed as inhibitors; AlphaScreen AMA1-biotinylated RON2 peptide binding;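 further: potency means the concentration at half of the fitted maximal effect; 0% = vehicle wells and -100% = peptide control; nearly all actives have a fitted effect of over 45% in size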
#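 AMA1 (3D7) with his tag at 25 nM final met compounds first, then biotinylated RON2 peptide at 25 nM; detection used donor plus acceptor beads, 10 µg/mL apiece, read by AlphaScreen after 30 min at room temperature.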
# Pf growth 48h – P. falciparum growth inhibition at 48 hours (one generation); Potency, µM (top dose mostly 28.7 µM), without a hit: at the highest dose activity change, negative = inhibition, hits mostly inhibitors; P. falciparum luciferase growth in erythrocytes, 48 h; hit rate 5.9% among 310,000; AID 504832; further: potency means the concentration at half of the fitted maximal effect; on the % scale 0 is the no-effect control and ±100 the full control effect
#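 Growth was read as firefly luciferase luminescence after a 48 h, 37 C, 5% CO2 exposure of compounds to reporter-bearing P. falciparum cultures (0.1% parasitemia, 2% hematocrit final) in Albumax-supplemented RPMI 1640.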
# Pf growth 96h – P. falciparum growth inhibition at 96 hour, primary screen for plastid delayed-death inhibitors; P. falciparum luciferase reporter growth, 96 h; hit rate 6.9% among 320,000; Potency, µM (series often up to 28.7 µM), for the others: at the top dose activity change, negative = inhibition, usual class: inhibitors; further: potency means the concentration at half of the fitted maximal effect; on the % scale 0 is the no-effect control and ±100 the full control effect
#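 Erythrocytes infected with luciferase-expressing P. falciparum were dispensed at 2% hematocrit and 0.05% parasitemia (final), then incubated with compounds 96 hours at 37 C in 5% CO2. Luminescence after detection reagent addition reported growth.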
# * marks the source's active call; other numbers are inactive results; ? = inconclusive; · = no result given; [ ] = another dose, or the depositor's remark. Rows were chosen to be rich in hits. Some 21% of all compounds tested hit in one or more screens of this group. Unless noted, the call rests on the fitted dose curve; in most records, active means well fitted curve in the direction sought with a large enough effect; inconclusive means small, poorly fitted or top-dose-only effect, or another doubt; inactive means no such curve, though single readings can be large; an effect the other way counts as inactive or inconclusive.
SMILES,CHX counter,Shiga inhibitor,HCV inhibitor,AMA1-RON2 inh,Pf growth 48h,Pf growth 96h
CCn1c2ccccc2c2cc(NC(=O)C3CCN(S(=O)(=O)c4cccs4)CC3)ccc21,-3,5,4µM*,0%,·,12%
O=C(Nc1cccc2cccnc12)c1csc([C@@H]2O[C@H](CO)[C@H](O)[C@H](O)[C@H]2O)n1,·,·,·,117%,·,·
Cc1ccccc1C(=O)/C(C#N)=N/Nc1c(C)n(C)n(-c2ccccc2)c1=O,-3,-7,?,-2%,1.7µM*,12%
Cc1cc(C)c(C)c(S(=O)(=O)N2CCN(C(=O)c3ccccc3OCc3c(C)noc3C)CC2)c1C,·,·,?,-3%,10µM*,13µM*
O=C(O)CCSc1nc2ccccc2n1Cc1ccccc1,1,10,12%,-6%,-9%,2.9µM*
CN1CCN(c2ccc(S(=O)(=O)N3CCOCC3)cc2)CC1,1,-3,17%,-5%,22%,?
Oc1ccccc1CN(Cc1ccco1)CC(O)COCc1ccc(Cl)cc1 (stereo not drawn),-2,4,?,-5%[11.6 µM],2.9µM*,2.1µM*
CC(C)CC1C2C(=O)N(c3ccccc3)C(=O)C2ON1c1ccccc1 (stereo not drawn),-1,9,8%,8%,-4%,7%
CC1CCCN(C(=O)COC(=O)C2CCN(S(=O)(=O)c3ccc4c(c3)OCCO4)CC2)C1 (stereo not drawn),·,·,-8%,-17%,13%,14%
CNC[C@@H](C)NC[C@@H](Cc1ccccc1)NCCc1ccccc1,-3,-8,?,104%,?,2.9µM*
CCN=C1NN=C(c2c[nH]c3ccccc23)CS1,32*,38*,9%,-1%,266%,-89%
COc1ccc(C(CNC(=O)C(C)Oc2ccc(Br)cc2)N2CCCCC2)cc1 (stereo not drawn),·,·,?,-8%,13µM*,?
Cc1c(NC(=O)COc2cccc(Cl)c2Cl)c(=O)n(-c2ccccc2)n1C,·,·,-13%,0%,-13%,0%
CC(Oc1ccc(Cl)cc1Cl)c1nc(-c2ccc(NC(=O)c3ccccn3)cc2)no1 (stereo not drawn),28*,71*,?,-13%,145%,-25%
CC(=O)c1ccc(NC(=O)C(C)OC(=O)c2ccc3c(c2)nc(C)n3-c2ccccc2)cc1 (stereo not drawn),29*,45*,?,12%,1%,21%
C/C=C/c1ccc2c(c1)O[C@H](CN(C)CC1CCOCC1)[C@@H](C)CN([C@H](C)CO)S2(=O)=O,·,·,·,9%,·,·
COCCNc1nc(-c2cc3ccccc3o2)cs1,83*,74*,?,-9%,238%,0%
CCN1CCN(c2cc(N3CCc4ccccc4C3)c(F)cc2[N+](=O)[O-])CC1,-3,6,4.5µM*,?,?,62%
Cc1cc(S(=O)(=O)Nc2ccc(C(=O)NCC3(N(C)C)CCCCC3)cc2)ccc1F,·,·,-10%,-1%,?,10µM*
c1ccc(CN(Cc2cccs2)C(c2cccs2)c2nnnn2C2CCCC2)cc1 (stereo not drawn),-3,-21,?,-23%,13µM*,·
COc1ccc2cc3cc(C(=O)NCc4cccs4)oc3nc2c1,2,-2,-19%,-7%,5.9µM*,-6%
COc1cc(SC)ccc1C(=O)NCCOc1ccc(Cl)cc1,-3,-9,-18%,1%,?,0%
Cc1c(C(=O)Nc2ccccc2F)sc2ncn(CC(=O)N3CCOCC3)c(=O)c12,15,-8,9%,-2%,12%,?
N#Cc1sc(NCc2cccc(Cl)c2)nc1Cl,20,35,-2%,23%,·,-12%
COc1ccc(-c2ccc(C(=O)NCCc3ccccc3)c3occc23)c(C)c1,·,·,·,-5%,·,·
SMILES,CHX counter,Shiga inhibitor,HCV inhibitor,AMA1-RON2 inh,Pf growth 48h,Pf growth 96h
CC(C)OCCc1cccc[n+]1[O-],·,·,·,3%,·,·
CC(=O)Nc1ccc(C=NNC(=O)CCCC(=O)NN=Cc2ccc(NC(C)=O)cc2)cc1,·,·,6%,11%,·,·
Cc1ccc(-c2cc(C(=O)NN3CCOCC3)c3cc(Br)ccc3n2)o1,-2,-14,1%,9%,-4%,5.2µM*
Fc1ccccc1NC(=S)Nc1cccc2cnccc12,13,-9,?,6%,-20%,36%
Cc1ccc(/C(N)=N/OC(=O)CCc2ccccc2)cc1,33*,91*,11%,28%,43%,217%
CC12Cc3ccc4ccccc4c3C=C1C[N+](C)(C)C2 (stereo not drawn),-3,-11,0%,41%,·,1.7µM*
O=C(Nc1ccc([N+](=O)[O-])cc1Cl)c1cc(Cl)ccc1O,·,·,1.3µM*,-7%,?,?
O=C(CN1CSCC1=O)N1CCN(S(=O)(=O)c2ccc(Cl)cc2)CC1,·,·,-7%,20%,-15%,17%
CCC(=O)NC(=S)NNC(=O)c1ccc(O)cc1,23*,24,0%,85%,13%,-23%
